Laboratory results reported in PubChem BioAssay (NCI).
Where “and” joins values, the source holds several entries; their conditions need not be identical. Identical values can stand only once. This is part of a sample that, as a whole, favours compounds with a hit. Of some 83,000 tested, about 20% had one in any assay.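 Assay: single dose, 48 h. Readout: percent growth (0 = no net growth; negative = cell death). Active: <10.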 Values without a mark were called inactive. Calls of active or inactive are those of the source.

Assays:
Assay in all cases: NCI-60 one-dose screen, 48 h (100 = growth as untreated, 0 = no growth, -100 = all killed)
Details in all cases: 10 µM unless noted
NCI/ADR-RES ovarian = system: NCI/ADR-RES ovarian
BT-549 breast = system: BT-549 breast
MDA-MB-435 melanoma = system: MDA-MB-435 melanoma
SW-620 colon = system: SW-620 colon
MCF7 breast = system: MCF7 breast
HCT-116 colon = system: HCT-116 colon
HCC-2998 colon = system: HCC-2998 colon
KM12 colon = system: KM12 colon
T-47D breast = system: T-47D breast

Row | SMILES | growth (NCI/ADR-RES ovarian) | growth (BT-549 breast) | growth (MDA-MB-435 melanoma) [%] | growth (SW-620 colon) | growth (MCF7 breast) | growth (HCT-116 colon) | growth (HCC-2998 colon) | growth (KM12 colon) | growth (T-47D breast)
1 | CC1=CC(=O)CCC12CCOC2=O (stereo unspecified) | 94.7% | 90.5% | 95.5 | 98.6% | 97.4% | 102% | 102% | 104% | 
2 | Nc1ccc2c(c1)Cc1cc(N)ccc1-2 | 96.2% |  | 91.8 | 98.9% | 59.9% | 97.9% | 96.2% | 82.6% | 67.3%
3 | O=c1c2ccccc2nc(-c2ccccc2Cl)n1-c1nnc(C(F)(F)F)s1 | 11.6% | 22.3% | 57.8 | 37.5% | 21.4% | 16.8% | 17.6% | 29.1% | 
4 | Cc1cc(C(C)(C)C)ccc1O | 98.3% | 109% |  | 108% | 101% | 95.6% | 106% | 103% | 103%
5 | [N-]=[N+]=CC(=O)CCC(=O)C=[N+]=[N-] | 103% |  | 113 | 94.1% | 99.9% | 102% | 109% | 121% | 106%
6 | CC1OC(=O)C(C(C)C)NC(=O)C(C(C)C)OC(=O)C(C(C)C)NC(=O)C(C)OC(=O)C(C(C)C)NC(=O)C(C(C)C)OC(=O)C(C(C)C)NC(=O)C(C)OC(=O)C(C(C)C)NC(=O)C(C(C)C)OC(=O)C(C(C)C)NC1=O (stereo unspecified) | 0.571% (active) | -42.5% (active) |  | 3.61% (active) | -31.7% (active) | -69% (active) | -16.5% (active) | 0.9% (active) | -15.2% (active)
7 | O=[N+]([O-])c1ccc(P(=O)(O)O)cc1 | 103% | 89.9% | 101 | 105% | 91.2% | 96.6% | 102% | 115% | 
8 | COc1ccc(N(CC(=O)NCCC[Te]c2ccccc2)C(=O)c2ccccc2)cc1 | 11.5% | -36.2% (active) | 101 | 82% | 13.2% | 9.88% (active) | 57.6% | 26.3% | 
9 | CN(C)c1ccc(C=C2C(=O)NC(=O)NC2=O)cc1 | 76.7% |  | 111 | 93.4% | 100% | 53.9% |  | 98.9% | 76.1%
10 | CNC(=O)CCl | 103% | 101% | 101 | 107% | 98.2% | 99.6% | 95.1% | 108% | 
11 | CNC(=O)Oc1ccc(Cl)cc1SSc1cc(Cl)ccc1OC(=O)NC | 81.2% | 96.4% |  | 87.2% | 91.8% | 91.2% | 99.8% | 98.5% | 57.2%
12 | O=C(NC(Cl)=C(Cl)Cl)P(=O)(c1ccccc1)c1ccccc1 | 107% | 109% |  | 112% | 97.3% | 106% | 114% | 106% | 105%
13 | COCC1OC2OC3C(COC)OC(OC4C(COC)OC(OC5C(COC)OC(OC6C(COC)OC(OC7C(COC)OC(OC8C(COC)OC(OC1C(O)C2O)C(O)C8O)C(O)C7O)C(O)C6O)C(O)C5O)C(O)C4O)C(O)C3O (stereo unspecified) (tested in a mixture with another compound) | 127% |  |  | 109% | 101% | 120% | 89.4% | 109% | 113%
14 | O=C(Cc1ccccc1)c1ccccc1 | 105% | 100% | 102 | 96.6% | 92% | 101% | 114% | 99.8% | 
15 | CC(=O)Cc1ccc2c(c1)OCO2 | 103% | 106% |  | 110% | 115% | 102% | 102% | 96.1% | 103%
16 | Cc1ccc(C(=O)O[C@H](C(=O)O)[C@H](OC(=O)c2ccc(C)cc2)C(=O)O)cc1 | 99.1% | 101% | 104 | 105% | 105% | 103% | 111% | 112% | 
17 | Cc1cc(NC(=O)NCCCOc2ccc(N3C(N)=NC(N)=NC3(C)C)cc2Cl)ccc1S(=O)(=O)F | 100% | 59.9% |  | 18.5% | 25.5% | 17.8% | 7.8% (active) | 20.9% | 51.1%
18 | CCOC(=O)C1C(C=C(C)C)C1(C)C (stereo unspecified) | 99.1% | 104% |  | 89.3% | 112% | 108% | 96% | 94.5% | 115%
19 | COc1cc(C2C3=C(CCCC3=O)N(CCO)c3cc4c(cc32)CCC4)cc(OC)c1OC (stereo unspecified) | 87.8% | 109% |  | 103% | 23% | 68.6% | 78.9% | 90.5% | 38.2%
20 | CCCCCCCCCCCCCCCC[N+](C)(C)Cc1ccccc1 | 82.4% and 83.6% | -0.798% (active) and -75.1% (active) |  | -6.91% (active) and -62.2% (active) | 2.3% (active) and -42.3% (active) | -53% (active) and -100% (active) | -56.7% (active) and -49.7% (active) | -81% (active) and -85.4% (active) | 7% (active) and -12% (active)
21 | CCOC(=O)P(=O)(OCC)OCC | 109% |  |  | 106% | 106% | 111% | 106% | 113% | 108%
22 | COC12CC3(C)C(C4=CC(=O)OC4)CCC3(O)C3CCC4=CC(=O)CCC4(CO1)C32 (stereo unspecified) | 113% |  | 106 | 105% | 98.1% | 101% | 131% | 114% | 116%
23 | COC[C@H]1OC(=O)c2coc3c2[C@@]1(C)C1=C(C3=O)[C@@H]2CCC(=O)[C@@]2(C)C[C@H]1OC(C)=O | 52.5% | 26.3% |  | 53.4% | 21.5% | 45.7% |  | 51.2% | -2.63% (active)
24 | Cc1ccccc1-n1c(/C=C\c2ccccn2)nc2ccccc2c1=O | -19.9% (active) |  | 66.5 | 68.9% | 66.9% | 44% | 38.2% | 65.4% | 49.1%
25 | C[C@]12C[C@H](c3ccoc3)OC(=O)[C@H]1CC[C@@]1(C)[C@@H]2[C@H]2C=C[C@]1(O)C(=O)O2 | 106% | 86.5% |  | 109% | 92.7% | 76.6% | 103% | 104% | 103%
26 | Nc1c(Cl)c(Cl)nc(C(=O)O)c1Cl | 101% |  | 106 | 99.1% | 95.2% | 97.3% | 95.7% | 101% | 101%
27 | CC[C@H](C)[C@H](NC(=O)[C@H]1CCCCN1C)C(=O)N(C)[C@H](C(=O)NC12CC(C(=O)N[C@@H](Cc3ccccc3)C[C@H](C)C(=O)OC)(C1)C2)C(C)C | 103% | 101% |  | 107% | 96.4% | 99.5% | 109% | 104% | 85.7%
28 | O=C1CN2CCC1CC2 | 113% | 94.5% | 102 | 106% | 103% | 100% | 124% | 102% | 
29 | CC[C@H](C)[C@H](NC(=O)C12CC(NC)(C1)C2)C(=O)N(C)[C@H](C[C@@H](OC(C)=O)c1nc(C(=O)N[C@@H](Cc2ccccc2)C[C@H](C)C(=O)OC)cs1)C(C)C | 68.9% | -22.4% (active) |  | 39.5% | 15% | 1.15% (active) | 8.1% (active) | 6.78% (active) | 51.9%
30 | O=NN(c1ccccc1)c1ccccc1 | 100% | 122% | 105 | 102% | 99.8% | 95.4% | 101% | 102% | 
